Laboratory results published in the supplement of paper PMC8728848.
About 410 targets per protein were measured; listed, in parts, are those with the strongest signals and a random draw of the rest.

Experiments:
Experiment in all cases: glycan array binding signal (z-score within array); higher = stronger binding
Conditions in all cases: glycan notation: IUPAC condensed, linker removed
[1] = system: GlcNAc(b1-3)Gal(b1-4)GlcNAc(b1-3)Gal(b1-4)GlcNAc(b1-2)[GlcNAc(b1-3)Gal(b1-4)GlcNAc(b1-3)Gal(b1-4)GlcNAc(b1-6)]Man(a1-6)[GlcNAc(b1-3)Gal(b1-4)GlcNAc(b1-3)Gal(b1-4)GlcNAc(b1-2)Man(a1-3)]Man(b1-4)GlcNAc(b1-4)[Fuc(a1-6)]GlcNAc
Outline: (§1)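 The binding signal is a Z-score computed within each array and averaged over linkers. Arrays of the same protein sequence at different concentrations or buffers were also averaged together. Data originate from 3228 arrays in the Consortium for Functional Glycomics database, kept only where the protein sequence was available.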

[2] = system: GlcNAc(b1-2)[GlcNAc(b1-6)]Man(a1-6)[GlcNAc(b1-2)Man(a1-3)]Man(b1-4)GlcNAc(b1-4)[Fuc(a1-6)]GlcNAc
Outline: as §1

[3] = system: GlcNAc(b1-3)Gal(b1-4)GlcNAc(b1-2)[GlcNAc(b1-3)Gal(b1-4)GlcNAc(b1-6)]Man(a1-6)[GlcNAc(b1-3)Gal(b1-4)GlcNAc(b1-2)Man(a1-3)]Man(b1-4)GlcNAc(b1-4)GlcNAc
Outline: as §1

[4] = system: GlcNAc(b1-3)Gal(b1-4)GlcNAc(b1-3)Gal(b1-4)GlcNAc(b1-3)Gal(b1-4)GlcNAc(b1-2)Man(a1-3)[GlcNAc(b1-3)Gal(b1-4)GlcNAc(b1-3)Gal(b1-4)GlcNAc(b1-3)Gal(b1-4)GlcNAc(b1-2)Man(a1-6)]Man(b1-4)GlcNAc(b1-4)GlcNAc
Outline: as §1

[5] = system: GlcNAc(b1-3)Gal(b1-4)GlcNAc(b1-3)Gal(b1-4)GlcNAc(b1-3)Gal(b1-4)GlcNAc(b1-2)[GlcNAc(b1-3)Gal(b1-4)GlcNAc(b1-3)Gal(b1-4)GlcNAc(b1-3)Gal(b1-4)GlcNAc(b1-6)]Man(a1-6)[GlcNAc(b1-3)Gal(b1-4)GlcNAc(b1-3)Gal(b1-4)GlcNAc(b1-3)Gal(b1-4)GlcNAc(b1-2)Man(a1-3)]Man(b1-4)GlcNAc(b1-4)[Fuc(a1-6)]GlcNAc
Outline: as §1

[6] = system: GlcNAc(b1-3)Gal(b1-4)GlcNAc(b1-3)Gal(b1-4)GlcNAc(b1-3)Gal(b1-4)GlcNAc(b1-3)Gal(b1-4)GlcNAc(b1-2)Man(a1-3)[GlcNAc(b1-3)Gal(b1-4)GlcNAc(b1-3)Gal(b1-4)GlcNAc(b1-3)Gal(b1-4)GlcNAc(b1-3)Gal(b1-4)GlcNAc(b1-2)Man(a1-6)]Man(b1-4)GlcNAc(b1-4)GlcNAc
Outline: as §1

[7] = system: GlcNAc(b1-3)Gal(b1-4)GlcNAc(b1-3)Gal(b1-4)GlcNAc(b1-3)Gal(b1-4)GlcNAc(b1-3)Gal(b1-4)GlcNAc(b1-2)[GlcNAc(b1-3)Gal(b1-4)GlcNAc(b1-3)Gal(b1-4)GlcNAc(b1-3)Gal(b1-4)GlcNAc(b1-3)Gal(b1-4)GlcNAc(b1-6)]Man(a1-6)[GlcNAc(b1-3)Gal(b1-4)GlcNAc(b1-3)Gal(b1-4)GlcNAc(b1-3)Gal(b1-4)GlcNAc(b1-3)Gal(b1-4)GlcNAc(b1-2)Man(a1-3)]Man(b1-4)GlcNAc(b1-4)[Fuc(a1-6)]GlcNAc
Outline: as §1

[8] = system: GlcNAc(b1-2)[GlcNAc(b1-6)]Man(a1-6)[GlcNAc(b1-2)Man(a1-3)]Man(b1-4)GlcNAc(b1-4)GlcNAc
Outline: as §1

[9] = system: GlcNAc(b1-3)Gal(b1-4)GlcNAc(b1-3)Gal(b1-4)GlcNAc(b1-2)Man(a1-3)[GlcNAc(b1-3)Gal(b1-4)GlcNAc(b1-3)Gal(b1-4)GlcNAc(b1-2)Man(a1-6)]Man(b1-4)GlcNAc(b1-4)GlcNAc
Outline: as §1

[10] = system: GlcNAc(b1-3)Gal(b1-4)GlcNAc(b1-6)[GlcNAc(b1-3)Gal(b1-3)]GalNAc
Outline: as §1

Actinohivin (Actinomycete K97) was tested, and the “glycan array binding signal (z-score)” value [1] was 0.545.
With AgI/IIC123-GFP (Streptococcus mutans) the “glycan array binding signal (z-score)” value [2] was -0.127, the “glycan array binding signal (z-score)” value [3] was 0.224 and the “glycan array binding signal (z-score)” value [1] was 5.15. The “glycan array binding signal (z-score)” value [4] was 3.88, the “glycan array binding signal (z-score)” value [5] was 9 and the “glycan array binding signal (z-score)” value [6] was -0.201. For the same substance, the “glycan array binding signal (z-score)” value [7] was 7.4.
“SiiE (Salmonella typhimurium), A0A0H3NVH0” was tested, and the “glycan array binding signal (z-score)” value [8] was 3.14.
In the case of Wza (Escherichia coli), P0A930, the “glycan array binding signal (z-score)” value [8] is reported as 0.119.
In the case of LcI (Legionella pneumophila), the “glycan array binding signal (z-score)” value [9] is reported as 3.83 and the “glycan array binding signal (z-score)” value [10] is reported as -0.064.
For “AgI/II Vhelical-GFP (Streptococcus mutans)”, the “glycan array binding signal (z-score)” value [4] was 0.722.
